From the supplement of paper PMC7724964

T1: BTN1A1 285-479 SPRY (domain begin residue: 285, domain end residue: 479), Q13410
T1 chain: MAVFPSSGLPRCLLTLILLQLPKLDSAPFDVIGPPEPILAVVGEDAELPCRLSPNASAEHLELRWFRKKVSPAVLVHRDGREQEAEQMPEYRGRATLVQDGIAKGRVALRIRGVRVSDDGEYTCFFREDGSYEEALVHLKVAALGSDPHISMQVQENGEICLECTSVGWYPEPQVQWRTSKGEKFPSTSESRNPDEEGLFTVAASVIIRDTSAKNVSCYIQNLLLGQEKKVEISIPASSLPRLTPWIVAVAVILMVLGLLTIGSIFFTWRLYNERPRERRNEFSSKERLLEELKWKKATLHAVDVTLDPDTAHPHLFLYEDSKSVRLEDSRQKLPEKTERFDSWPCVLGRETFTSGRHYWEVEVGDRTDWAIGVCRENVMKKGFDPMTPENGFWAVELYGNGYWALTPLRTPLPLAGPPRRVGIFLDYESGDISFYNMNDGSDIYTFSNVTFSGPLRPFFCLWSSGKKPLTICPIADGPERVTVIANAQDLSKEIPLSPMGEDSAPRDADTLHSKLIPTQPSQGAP

T2: ALDOA 1-364 Glycolytic (domain begin residue: 1, domain end residue: 364), P04075
T2 chain: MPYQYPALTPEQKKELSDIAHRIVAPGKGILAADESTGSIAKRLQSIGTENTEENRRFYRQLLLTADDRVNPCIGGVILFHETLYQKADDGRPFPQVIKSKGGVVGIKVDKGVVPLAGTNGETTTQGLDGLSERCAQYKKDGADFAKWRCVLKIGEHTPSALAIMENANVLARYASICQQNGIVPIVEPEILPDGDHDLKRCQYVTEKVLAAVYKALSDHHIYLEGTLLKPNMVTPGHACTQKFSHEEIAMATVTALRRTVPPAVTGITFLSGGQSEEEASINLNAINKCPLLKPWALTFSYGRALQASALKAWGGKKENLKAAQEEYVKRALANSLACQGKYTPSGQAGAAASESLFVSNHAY

T3: ARFGEF2 639-829 Sec7 (domain begin residue: 639, domain end residue: 829), Q9Y6D5
T3 chain: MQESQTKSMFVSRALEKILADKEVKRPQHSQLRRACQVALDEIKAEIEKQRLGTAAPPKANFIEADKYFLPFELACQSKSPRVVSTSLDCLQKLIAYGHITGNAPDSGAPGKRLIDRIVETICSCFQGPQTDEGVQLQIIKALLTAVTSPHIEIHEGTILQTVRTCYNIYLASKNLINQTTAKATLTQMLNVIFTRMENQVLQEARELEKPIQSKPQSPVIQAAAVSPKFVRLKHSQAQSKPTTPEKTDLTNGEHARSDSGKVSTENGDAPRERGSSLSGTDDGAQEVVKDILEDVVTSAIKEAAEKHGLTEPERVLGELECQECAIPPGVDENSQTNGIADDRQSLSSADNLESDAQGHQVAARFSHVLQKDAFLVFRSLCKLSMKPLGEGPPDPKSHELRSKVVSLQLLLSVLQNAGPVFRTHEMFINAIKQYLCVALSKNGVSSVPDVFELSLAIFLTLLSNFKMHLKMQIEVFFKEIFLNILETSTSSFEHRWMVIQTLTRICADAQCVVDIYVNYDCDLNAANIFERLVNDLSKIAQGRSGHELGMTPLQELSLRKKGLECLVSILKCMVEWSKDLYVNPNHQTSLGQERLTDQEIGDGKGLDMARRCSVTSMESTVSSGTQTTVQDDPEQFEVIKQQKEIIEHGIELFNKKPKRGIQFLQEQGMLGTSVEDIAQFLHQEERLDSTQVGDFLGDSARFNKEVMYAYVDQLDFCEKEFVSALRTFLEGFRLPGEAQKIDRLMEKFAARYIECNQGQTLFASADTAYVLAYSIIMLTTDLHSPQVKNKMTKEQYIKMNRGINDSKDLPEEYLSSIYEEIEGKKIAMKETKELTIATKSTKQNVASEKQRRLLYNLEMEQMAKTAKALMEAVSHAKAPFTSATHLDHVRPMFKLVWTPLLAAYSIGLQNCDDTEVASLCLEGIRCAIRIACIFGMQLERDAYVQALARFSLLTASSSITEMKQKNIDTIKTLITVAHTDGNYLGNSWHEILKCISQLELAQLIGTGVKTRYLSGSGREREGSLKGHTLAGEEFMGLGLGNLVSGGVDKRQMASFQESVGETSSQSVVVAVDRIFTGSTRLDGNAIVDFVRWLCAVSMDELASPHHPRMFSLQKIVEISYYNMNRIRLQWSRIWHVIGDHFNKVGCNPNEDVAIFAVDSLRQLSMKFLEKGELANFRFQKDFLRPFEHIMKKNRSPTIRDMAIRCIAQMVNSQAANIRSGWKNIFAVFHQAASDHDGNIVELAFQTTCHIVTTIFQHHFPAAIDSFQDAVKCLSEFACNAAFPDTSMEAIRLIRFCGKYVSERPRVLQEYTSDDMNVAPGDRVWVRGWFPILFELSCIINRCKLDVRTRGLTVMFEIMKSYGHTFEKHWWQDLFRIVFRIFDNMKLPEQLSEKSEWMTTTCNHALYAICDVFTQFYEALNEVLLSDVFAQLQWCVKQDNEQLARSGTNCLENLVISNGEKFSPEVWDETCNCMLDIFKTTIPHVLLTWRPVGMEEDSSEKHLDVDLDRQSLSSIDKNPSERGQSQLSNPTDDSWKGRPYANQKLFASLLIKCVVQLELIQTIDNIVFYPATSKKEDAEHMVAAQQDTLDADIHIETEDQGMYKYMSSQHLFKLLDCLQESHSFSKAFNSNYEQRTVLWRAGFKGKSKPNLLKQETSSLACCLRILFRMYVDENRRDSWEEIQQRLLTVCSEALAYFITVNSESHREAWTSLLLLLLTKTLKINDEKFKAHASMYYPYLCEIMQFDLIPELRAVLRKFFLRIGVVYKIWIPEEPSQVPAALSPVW

T4: ARID4A 568-634 Tudor-knot (domain begin residue: 568, domain end residue: 634), P29374
T4 chain: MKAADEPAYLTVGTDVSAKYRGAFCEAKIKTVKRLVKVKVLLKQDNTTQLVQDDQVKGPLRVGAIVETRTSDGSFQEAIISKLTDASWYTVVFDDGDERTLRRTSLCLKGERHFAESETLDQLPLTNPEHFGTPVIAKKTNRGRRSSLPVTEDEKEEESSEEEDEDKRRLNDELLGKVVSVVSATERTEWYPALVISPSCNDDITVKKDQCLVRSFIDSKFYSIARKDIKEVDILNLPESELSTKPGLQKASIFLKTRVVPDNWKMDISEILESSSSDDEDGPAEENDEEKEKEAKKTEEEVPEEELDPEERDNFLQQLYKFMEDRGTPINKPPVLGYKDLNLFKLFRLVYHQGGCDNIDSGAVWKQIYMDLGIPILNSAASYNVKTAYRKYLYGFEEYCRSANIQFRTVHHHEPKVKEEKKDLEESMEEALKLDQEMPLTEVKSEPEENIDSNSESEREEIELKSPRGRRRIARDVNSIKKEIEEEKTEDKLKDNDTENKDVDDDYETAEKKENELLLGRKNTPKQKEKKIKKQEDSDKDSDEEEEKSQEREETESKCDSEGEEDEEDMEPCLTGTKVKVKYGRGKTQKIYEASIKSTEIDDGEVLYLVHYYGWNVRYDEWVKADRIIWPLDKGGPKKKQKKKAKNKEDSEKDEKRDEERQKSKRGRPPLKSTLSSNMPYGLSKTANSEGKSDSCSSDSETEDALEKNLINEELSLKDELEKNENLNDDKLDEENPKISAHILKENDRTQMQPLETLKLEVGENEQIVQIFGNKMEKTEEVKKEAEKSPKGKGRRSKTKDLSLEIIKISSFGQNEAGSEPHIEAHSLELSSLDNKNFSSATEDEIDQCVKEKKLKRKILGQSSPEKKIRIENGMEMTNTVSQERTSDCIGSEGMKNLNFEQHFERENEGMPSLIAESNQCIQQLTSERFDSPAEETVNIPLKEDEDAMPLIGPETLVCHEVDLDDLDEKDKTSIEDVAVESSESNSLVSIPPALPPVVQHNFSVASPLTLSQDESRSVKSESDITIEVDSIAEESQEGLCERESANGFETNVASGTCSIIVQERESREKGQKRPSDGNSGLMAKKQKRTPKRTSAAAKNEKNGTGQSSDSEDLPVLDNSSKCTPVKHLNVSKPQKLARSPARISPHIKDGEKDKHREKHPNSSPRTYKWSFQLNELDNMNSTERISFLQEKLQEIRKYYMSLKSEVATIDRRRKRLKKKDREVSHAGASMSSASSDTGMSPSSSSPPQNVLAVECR

B1: unnamed (peptide)
chain: DVTWWSERAQATLVMM
B2: unnamed (peptide)
chain: AWSYLHGEWEWVQPVM
B3: unnamed (peptide)
chain: MPDGLPEWWQGRHDWW
B4: unnamed (peptide)
chain: WHPMDWMEHFQMMPDT
B5: unnamed (peptide)
chain: DWWDMWAQGDILEIHS

Molecular target: T1, BTN1A1 285-479 SPRY (domain begin …
Experiment: phage ELISA signal ratio (GST-PRM binding over GST background); higher = stronger binding of peptide-phage to the PRM
Protocol: (§1)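 Phage-displayed random hexadecapeptides (Cys-free, flanked by invariant Gly linkers, fused to the M13 P8 major coat protein) were selected over 5 rounds against GST-fused human PRM domains. Individual clones from rounds 4-5 were tested by phage ELISA, and positive clones binding the target but not GST were sequenced. Values are the ELISA signal ratio of target over background (GST); the background signal is given separately.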

Binder | phage ELISA signal ratio
B1 | 12.4
B4 | 5.73

Molecular target: T2, ALDOA 1-364 Glycolytic (domain begin …
Experiment: as above
Protocol: as §1

Binder | phage ELISA signal ratio
B2 | 14.5

Molecular target: T3, ARFGEF2 639-829 Sec7 (domain begin …
Experiment: as above
Protocol: as §1

Binder | phage ELISA signal ratio
B3 | 18.2

Molecular target: T4, ARID4A 568-634 Tudor-knot (domain begin …
Experiment: as above
Protocol: as §1

Binder | phage ELISA signal ratio
B5 | 11.5
